Test results published in the supplement of paper PMC6555819.

Columns and labels:
Assay in all cases: PBM binding z-score (relative to random genomic background probes); higher = stronger binding; sequences stand for … in GC…GCGATTGACAGCGTAGAATGAAGG
[1] = test system: FXR:RXRa (NR concentration 270 nM, RXRa partner concentration 90 nM)
In short: (§1)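 The probes on custom Agilent 4×180K protein-binding microarrays were double-stranded, with 34-nt variable regions bearing direct-repeat seeds, single-nucleotide variants, half-site ablations and random human genomic background sequences. Incubation lasted 1 h with ligand-free nuclear receptor dimers in PBS pH 7.4, 2% milk, 0.02% Triton X-100, 1 mM DTT, 0.2 mg/mL BSA and 0.4 mg/ml salmon testes DNA. Antibodies against each partner (one per run) detected bound dimers, and fluorescence scans were regression-normalized. Binding z-scores take the random background probes as reference.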

[2] = test system: LXRa:RXRa (NR concentration 270 nM, RXRa partner concentration 90 nM)
In short: as §1

[3] = test system: LXRa homodimer (NR concentration 270 nM)
In short: as §1

[4] = test system: LXRb:RXRa (NR concentration 270 nM, RXRa partner concentration 90 nM)
In short: as §1

[5] = test system: LXRb homodimer (NR concentration 270 nM)
In short: as §1

[6] = test system: PPARa:RXRa (NR concentration 270 nM, RXRa partner concentration 90 nM)
In short: as §1

[7] = test system: PPARg:RXRa (NR concentration 180 nM, RXRa partner concentration 90 nM)
In short: as §1

[8] = test system: PPARg:RXRa 270nM:90nM, anti-RXR (NR concentration 270 nM, RXRa partner concentration 90 nM)
In short: as §1

[9] = test system: PPARg:RXRa 30nM:10nM, anti-RXR (NR concentration 30 nM, RXRa partner concentration 10 nM)
In short: as §1

[10] = test system: PPARg:RXRa 90nM:30nM, anti-RXR (NR concentration 90 nM, RXRa partner concentration 30 nM)
In short: as §1

[11] = test system: PPARg:RXRa DBDmut IVT, anti-RXR (DBD mutation: RXRa K156A/R161A, NR concentration 270 nM, RXRa partner concentration 90 nM)
In short: as §1

[12] = test system: PPARg:RXRa IVT, anti-PPARg (NR concentration 270 nM, RXRa partner concentration 90 nM)
In short: as §1

[13] = test system: PPARg DBDmut:RXRa IVT, anti-PPARg (DBD mutation: PPARg1 K132A/R137A, NR concentration 270 nM, RXRa partner concentration 90 nM)
In short: as §1

[14] = test system: PPARg DBDmut IVT, anti-PPARg (DBD mutation: PPARg1 K132A/R137A, NR concentration 270 nM)
In short: as §1

[15] = test system: PPARg homodimer (NR concentration 180 nM)
In short: as §1

[16] = test system: PXR:RXRa (NR concentration 270 nM, RXRa partner concentration 90 nM)
In short: as §1

[17] = test system: PXR homodimer (NR concentration 270 nM)
In short: as §1

[18] = test system: RARa:RXR (NR concentration 270 nM, RXRa partner concentration 90 nM)
In short: as §1

[19] = test system: RARa homodimer (NR concentration 270 nM)
In short: as §1

[20] = test system: RARb:RXRa (NR concentration 270 nM, RXRa partner concentration 90 nM)
In short: as §1

Sequence	PBM binding z-score [1]	PBM binding z-score [2]	PBM binding z-score [3]	PBM binding z-score [4]	PBM binding z-score [5]	PBM binding z-score [6]	PBM binding z-score [7]	PBM binding z-score [8]	PBM binding z-score [9]	PBM binding z-score [10]	PBM binding z-score [11]	PBM binding z-score [12]	PBM binding z-score [13]	PBM binding z-score [14]	PBM binding z-score [15]	PBM binding z-score [16]	PBM binding z-score [17]	PBM binding z-score [18]	PBM binding z-score [19]	PBM binding z-score [20]
CCTCGGAGGACAGATGGTCAGAGCTGTCCGCTTT	-0.143	-0.35	-0.187	-0.927	-0.896	-0.597	-0.644	-0.669	-1.17	-0.907	-0.386	-0.558	-1	-1.4	0.238	-0.384	-0.503	-0.309	-0.685	0.479
CGAACGAGGGCATGAGTTGAGAGCAAATGCCGAT	0.636	0.355	-0.664	0.203	-1	1.65	1.42	1.4	0.0136	0.958	3.19	2.16	-0.212	-0.733	-0.198	0.363	-0.12	0.437	-0.617	2.05
CCTGCTAGGTCATCGTCAGCTAATCTACAGTATG	3.85	2.89	0.112	1.87	-0.413	3.5	2.06	2.75	0.439	1.47	4.49	3.59	-0.277	-0.677	0.929	1.45	-0.29	2.39	-0.471	4.03
TCTAGCAGGCCAGAGAGTCACTCAAGAGGTACGG	-0.122	0.066	-0.75	-0.374	-1.55	0.177	0.656	1.18	1.72	1.4	0.614	-0.685	-1.43	-1.33	-0.979	-0.468	-0.71	-0.29	-0.925	-0.0563
ACTAGCAGGCCAAGTTTGGGTAACTCAAACAAAG	-0.442	-0.634	-0.575	-0.304	-0.8	-0.339	-0.414	-0.541	-0.687	-0.687	0.555	0.362	-0.71	-1.1	-0.788	-0.378	-0.687	-0.383	-0.573	0.143
CTTCCAAGGTCAATGCTAGGTCAGTGAAAGCATT	6.83	5.58	3.58	4.25	1.7	5.14	4.42	4.73	1.5	3.45	3.33	4.08	1	0.112	4.08	4.64	1.63	6.06	0.988	5.2
CCTAGAAGGCCAGGGTCACTCAAGCATTTCGCTT	2.51	1.79	-0.266	2.02	-0.312	3.12	0.628	1.35	-0.294	0.786	0.376	0.709	-1.14	-1.39	1.89	2.81	0.284	3.21	1.23	3.06
TAGCCTAGGTCATGCGGGCAAGTATAGTGTCGGC	4.44	3.3	0.517	1.94	-0.137	3.73	2.32	2.59	0.322	1.54	1.66	3.02	0.235	-0.248	1.39	1.45	-0.333	2.21	0.228	3.83
GGAACGAGGGCATTCGAGTTGATCGCATGGCGAT	1.56	1.88	-0.524	0.182	-1	1.17	0.585	0.552	-0.63	0.176	3.31	1.97	-0.808	-0.537	-0.069	3.96	1.47	0.882	-1.16	1.68
ACTTACGGGTCAACGAGCTTATAGCACGCGTATA	6.23	3.9	0.0459	3.55	0.744	5.49	4.76	5.05	1.71	3.6	3.07	3.31	0.724	0.908	1.42	3.19	-0.152	4.16	0.825	4
TTAGCAAGGTGAAAGGTCGTTGATGCACGCCTTG	3.42	2.78	-0.037	2.47	-0.713	5.24	8.3	7.95	8.33	9.55	2.15	4.63	0.373	-0.113	1.42	3.85	0.158	5.72	-0.524	2.98
TCGAGTAGGTTAGGGGCGTTCAGAATGGCGTCGA	0.341	0.362	-0.22	0.565	-0.227	0.892	0.197	1.54	0.846	1.56	1.69	1.26	0.15	-0.777	0.542	0.471	0.0132	0.223	-0.263	0.552
CCTAGTTGGTCAGGAGATCACACACCGGATATGA	0.118	0.263	0.478	0.0659	0.414	0.215	1.01	0.651	0.236	0.432	0.463	0.766	0.576	0.266	1.26	0.215	0.728	0.415	1.34	0.518
CGTCAAAGTTCAAGGTAACGTAGCAGAAAGCAGC	6.17	5.74	2.69	3.38	0.96	4.55	4.28	5.21	2.09	4.31	0.831	2.13	0.429	0.415	4.56	4.44	3.02	3.64	2.42	5.1
CAAACTAGGTCATAGAGGTCAAAGTCCGTGCGTA	7.25	6.71	8.36	6.15	2.33	6.49	9.13	7.74	6.17	7.92	8.2	8.54	1.02	1.45	5.21	6.75	12.4	6.77	2.28	5.12
